Assay outcomes (PubChem)
Only some compounds are listed: those with a hit (about 3% of all), similar ones and a draw of the others.
RE007 growth inh = less growth of the S. pombe RE007 Vpr strain | S. pombe RE007 Vpr strain, BacTiter-Glo ATP luminescence, 24 h | Potency, µM (doses to about 92.2 µM), without a hit: at the highest dose activity change, negative = less growth, most hits filed as inhibitors | AID 651644 | hit rate 0.21% among 360,000; active = well fitted falling curve with a large enough effect; inconclusive = small, poorly fitted or top-dose-only effect; inactive = no such curve, though single readings can be large or run the other way; also: nearly all actives have a fitted effect of over 50% in size
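Fission yeast RE007 carrying one integrated HIV-1 vpr copy, seeded at OD 0.01 in PMG+AL medium with 23 nL pinned compound. Grown 24 h at 30 degrees; viability read by BacTiter-Glo luminescence after 5 min.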
TbPYK inhibitor = blocks Trypanosoma brucei pyruvate kinase; Q57TT1; TbPYK enzyme, Kinase-Glo Plus ATP luminescence, 45 min; Potency, µM (top dose mostly 76.8 µM), inactives show at the highest dose activity, negative = inhibition, hits mostly inhibitors; hit rate 0.12% among 410,000; also: nearly all actives have a fitted effect of over 50% in size
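Readout: single end-point luminescence (Kinase-Glo Plus, 10 min). Reaction conditions were TbPYK/substrate plus 130 uM ADP, 45 min at RT, pH 7.2 TEA buffer. No-enzyme wells served as controls, and data were normalized before concentration-response fitting.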
Sm TGR block = inhibitors of Schistosoma mansoni thioredoxin glutathione reductase; Q962Y6; purified TGR, DTNB reduction, TNB absorbance 405 nm; Potency, µM (titrated, usually from 114 µM), for the others: at the highest dose activity change, negative = inhibition, actives largely listed as inhibitors; hit rate 3% among 360,000; also: nearly all actives have a fitted effect of over 60% in size
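First, TGR (20 nM dispensed) and NADPH were mixed with compound. Second, a 15 min room-temperature incubation followed. Third, further NADPH and then DTNB were added to start the reaction. Finally, TNB absorbance was monitored kinetically.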
LmPK inhibitor = inhibitors of Leishmania mexicana pyruvate kinase | Q27686 | hit rate 0.37% among 290,000 | Potency, µM (top dose mostly 57.5 µM), for the others: top-dose activity change, negative = inhibition, most hits filed as inhibitors | purified LmPK, Kinase-Glo ATP luminescence, 1 h | AID 1721
Target sequence (Q27686 whole entry, looked up): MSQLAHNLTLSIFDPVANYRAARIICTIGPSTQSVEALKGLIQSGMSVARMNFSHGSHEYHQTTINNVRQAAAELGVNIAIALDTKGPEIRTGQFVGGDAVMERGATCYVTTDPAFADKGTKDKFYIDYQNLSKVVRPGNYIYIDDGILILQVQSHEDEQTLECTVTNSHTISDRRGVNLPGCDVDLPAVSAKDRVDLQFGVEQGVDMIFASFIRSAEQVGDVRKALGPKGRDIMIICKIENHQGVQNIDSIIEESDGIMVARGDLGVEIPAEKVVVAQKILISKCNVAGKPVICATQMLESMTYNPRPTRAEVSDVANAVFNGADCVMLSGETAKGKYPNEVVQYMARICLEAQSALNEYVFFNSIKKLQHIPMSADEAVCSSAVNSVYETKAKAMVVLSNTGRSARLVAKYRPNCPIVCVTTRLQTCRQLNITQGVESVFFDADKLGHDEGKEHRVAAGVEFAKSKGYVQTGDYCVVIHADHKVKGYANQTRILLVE
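0.1 nM LmPK, 0.5 mM PEP, 0.1 mM ADP; 50 mM imidazole pH 7.2, 7 mM MgCl2, 50 mM KCl; 1 h RT. Kinase-Glo luminescence readout, normalized to no-enzyme (full inhibition) and uninhibited wells.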
Numbers without * were called inactive; ? = inconclusive; . = no result shown; [ ] = remark or other dose. Unless noted, calls follow the shape of the dose curve; as a rule, active = well fitted curve in the direction sought with a large enough effect; inconclusive = small, poorly fitted or top-dose-only effect, or another doubt; inactive = no such curve, though single readings can be large; an effect the other way counts as inactive or inconclusive. % is scaled to controls: 0 for no effect and ±100 for the full control effect; potency is read from the fitted curve at half-maximal effect.

SMILES	RE007 growth inh	TbPYK inhibitor	Sm TGR block	LmPK inhibitor
COc1ccc(C(=O)n2nnc3ccccc32)cc1OC	-6.7%	-3.5%	6.31µM*	-0.8%
COCCC(=O)Nc1ccc2c(c1)CN(C(=O)c1ccc(CSC)o1)CC2	56.8%	-9.8%	44.7µM*	2.8%
O=C1NC(=S)N/C1=C/c1cccc([N+](=O)[O-])c1	-1.4%	-9.5%	-0.7%	-4.7%
COc1cc(C(=O)OC(COCCC(C)C)CN2CCOCC2)cc(OC)c1OC (stereo not drawn)	.	6.1%	.	.
CCOc1ccc2c(c1)c(=O)c(C(=O)c1ccccc1)cn2Cc1ccccc1F	.	2.4%	7.9%	.
CN(C(=O)/C=C/c1ccco1)c1ccccc1C(=O)O	-0.4%	-15.4%	3.55µM*	30.4%
Cc1[nH]c2ccccc2c1C(c1ccncc1)N1CCN(c2ccccc2F)CC1 (stereo not drawn)	6.9%	-1.8%	3.55µM*	-0.9%
COC(=O)c1csc(C(=O)c2c[nH]c3ccccc23)n1	.	-1.1%	.	.
Cc1ccc(S(=O)(=O)NNC(=S)NC(=O)c2ccc([N+](=O)[O-])cc2)cc1	26.7%	-1.2%	7.94µM*	-0.1%
COC(=O)c1c(N2C(=O)[C@H]3[C@@H](C2=O)[C@]2(C(=O)Nc4c2ccc(C)c4C)N2CCC[C@@H]32)sc(C)c1C	.	-4.3%	56.2µM*	-10.0%
Cc1ccccc1-c1noc(-c2cc(C(C)C)[nH]n2)n1	.	-7.1%	6.5%	.
CN1OC[C@@H]2CN(Cc3ccc4c(c3)OCO4)[C@H](c3ccc(N4CCCCC4)cc3)C[C@@H]21	-17.8%	3.3%	.	.
CCC(C(=O)NCc1ccco1)N(C(=O)CNS(=O)(=O)c1ccccc1)C1CCCCC1 (stereo not drawn)	6.2%	0.1%	44.7µM*	-1.2%
COc1cc(OC)c(N(C)C(=O)c2sc3nc4n(c(=O)c3c2C)CCCC4)cc1Cl	.	5.7%	31.6µM*	.
Cc1ccc(-c2cc(-c3ccco3)c(C#N)c(=O)[nH]2)cc1	-2.3%	-14.5%	2.24µM*	3.0%
COc1ccc(CCNC(=O)CSc2ccc(-c3ccco3)nn2)cc1OC	4.6%	-0.6%	17.8µM*	-2.9%
Cc1cc2cc(CNC(=O)c3ccc(Br)o3)ccc2n1C	-16.1%	-1.3%	14.1µM*	3.7%
CC1=C(C(=O)N2CCOCC2)CC(CC(=O)NCC2CCCCC2)C(=O)N1Cc1ccc(C(C)(C)C)cc1 (stereo not drawn)	0.2%	1.4%	.	.
COc1cc2ccc(NC(C)=O)cc2cc1OC	15.8%	-6.9%	.	.
O=C(c1ccc2c(c1)OCO2)n1nnc2ccccc21	.	.	10µM*	8.0%
CCCCNC(=O)CSc1nc2nc(C)c(Cc3ccccc3C)c(C)n2n1	.	-7.0%	8.1%	.
CCN(CC)c1ccc(NC(=O)c2c(C)nn(-c3ccc(F)cc3)c2-n2cccc2)c(C)c1	.	?	-6.2%	.
CCOC(=O)c1ccc(Nc2c(-c3ccc(OC)cc3)nc3nc[nH]n23)cc1	.	-13.5%	8.4%	.
Cc1ccc(N2C(=O)c3ccccc3C2C(=O)c2ccc(O)cc2O)cc1 (stereo not drawn)	1.4%	-6.1%	?	5.9%
N/C(=N\OC(=O)c1ccco1)c1ccccc1	-12.8%	-17.8%	-14.8%	22.4µM*
SMILES	RE007 growth inh	TbPYK inhibitor	Sm TGR block	LmPK inhibitor
N/C(=N\OC(=O)c1ccc(Cl)cc1Cl)c1ccccn1	-23.6%	-32.3%	0.0%	7.08µM*
CC(CCc1ccccc1)NC(=O)COC(=O)c1ccc([N+](=O)[O-])cc1 (stereo not drawn)	-17.6%	1.1%	3.6%	1.1%
CCC1Sc2ccc(S(=O)(=O)CCC(=O)Nc3ccccc3Cl)cc2NC1=O (stereo not drawn)	3.4%	2.5%	-18.5%	-4.9%
O=c1c2c([N+](=O)[O-])cc([N+](=O)[O-])cc2nc2ccccn12	-1.8%	1.3%	-9.4%	0.7%
Nc1ncnc(Sc2ncccn2)c1[N+](=O)[O-]	-19.1%	-4.8%	2.51µM*	2.1%
Cc1ccc(/C(N)=N/OC(=O)c2ccco2)cc1	-28.2%	-8.6%	0.7%	?
Cc1cc(C)nc(SCc2n[nH]c(=S)n2C)n1	-7.8%	?	-1.8%	1.3%
COc1cc(OC)c(N(C)C(=O)c2sc3nc4n(c(=O)c3c2C)CCCCC4)cc1Cl	.	-3.5%	-18.8%	.
CCn1nc(C)cc1-c1nnc(Sc2ncc([N+](=O)[O-])s2)n1C	35.5µM*	-21.7%	0.282µM*	0.7%
O=C1NC(=O)C(=Cc2ccccc2Oc2ccc(F)cc2)C(=O)N1	0.9%	-36.0%	70.8µM*	3.5%
COc1ccc(C(=O)NCc2ccc3[nH]c(C)cc3c2)cc1OC	3.2%	-0.8%	14.1µM*	-0.5%
N#CCNC1CC(=O)N(c2ccc(F)cc2)C1=O (stereo not drawn)	25.1µM*	-5.1%	7.08µM*	-0.4%
COc1ccc(CCNC(=O)CSc2nnc(-c3ccco3)c(-c3ccco3)n2)cc1OC	.	.	2.24µM*	10.8%
CN(Cc1cnccn1)C(=O)CC1C(=O)NCCN1Cc1c(F)cccc1Cl (stereo not drawn)	9.4%	-6.5%	31.6µM*	-7.1%
COc1cc(CNc2ncc(-c3ccc(Br)cc3)n2C)cc(OC)c1O	-11.4%	2.6%	15.8µM*	1.7%
CCOc1ccc(NC(=O)c2cc(S(=O)(=O)N3CCOCC3)cn2C)cc1	10.7%	-8.9%	11.2%	3.4%
COc1ccc(NC(=O)N2CC[C@@]3(CCCN(C(=O)c4cnccn4)C3)C2)cc1	.	-0.3%	.	.
CC1(C)CC(=O)C2=C(C1)c1c(ccc3ccccc13)NC2c1ccco1 (stereo not drawn)	-1.1%	3.1%	44.7µM*	10.5%
O=c1/c(=C/c2ccco2)sc2n1CN(c1ccccc1)CN=2	7.3%	2.3%	-26.8%	4.9%
O=C(CCS(=O)(=O)c1nc(-c2ccc3c(c2)OCO3)cc(C(F)(F)F)n1)Nc1ccc(F)cc1F	.	3.9%	-21.1%	.
CCOC(=O)c1[nH]c2ccccc2c1NC(=O)c1ccc(OC)c(OC)c1	.	2.0%	-9.5%	.
COc1cc(OC)c(NC(=O)c2noc3c2CSc2ccccc2-3)cc1Cl	.	5.8%	2.51µM*	.
CC(CCc1ccccc1)NC(=O)COC(=O)c1ccc(S(C)(=O)=O)c([N+](=O)[O-])c1 (stereo not drawn)	16.6%	-2.4%	1.78µM*	-8.5%
CC(C)c1ccc(NC(=O)c2cc(S(=O)(=O)NC3CCCCC3)ccc2F)cc1	.	-7.7%	14.5%	.
O=C1CCC/C(=N/Nc2ccc(Cl)cc2)C1	-12.1%	-8.8%	12.6µM*	-5.0%
SMILES	RE007 growth inh	TbPYK inhibitor	Sm TGR block	LmPK inhibitor
OCC(O)CS (stereo not drawn)	.	9.6%	.	.
Nc1c(C(=O)NCCN2CCOCC2)c2nc3ccccc3nc2n1Cc1ccco1	-3.6%	-1.6%	?	-1.3%
Cc1cc(=O)n2c3c(c4c(cc13)c(CN(C)C)cc(=O)n4C)OC2	5.5%	0.5%	.	.
O=C(CN1CCN(S(=O)(=O)c2ccc(F)cc2)CC1)c1ccc(O)c(O)c1	-5.4%	-28.7%	22.4µM*	8.5%
S=c1[nH]nc(-c2ccc3ncccc3c2)n1-c1ccc2c(c1)OCCO2	-4.8%	3.55µM*	0.6%	7.08µM*
O=[N+]([O-])c1cccc(NC(=S)NCCc2ccccc2)c1	7.4%	-5.3%	-25.3%	5.8%
